# Only a selection was taken, and hits are over-represented in it overall.
# Dicer processing – inhibitors of Dicer pre-microRNA processing, primary screen, biochemical, cat-ELCCA, chemiluminescence. Endoribonuclease Dicer (Homo sapiens), Q9UPY3. cat-ELCCA pre-miR-21 Dicer processing; stronger effect = higher value. z-score at 25 µM. actives 6% (n = 47,000); in the data active means z-score above about 3, passing the limit was not always enough;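 further: plate controls were vehicle for no effect and no enzyme for full effect; higher signal means more uncleaved substrate so more Dicer inhibition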
# Active calls of the source: *; ! = a repeat was not active.
SMILES,Dicer processing
O=C1CCC(=O)N1c1nccs1,3.23*
CC(CCc1ccc(O)cc1)NCCc1ccc(O)c(O)c1 (centres undefined),6.96*!
NC(=S)N/N=C/c1ccc(Cl)cc1,4.23
O=S(=O)(NNc1c(Cl)cc(Cl)cc1Cl)c1ccc(Cl)c(Cl)c1,5.18
Cc1ccc(-c2c3c(nc4ncnn24)-c2ccccc2C3=O)cc1,1.35
CCOC(=O)N1CCc2c(sc3[nH]c(=O)n(-c4ccc(Cl)cc4)c(=O)c23)C1,-3.07
Cc1ccc(N(CC2=CC3C=CC=CC3NC2=O)C(=O)c2cncc(Br)c2)cc1 (centres undefined),0.07
CCOC(=S)Nc1cccc2ccccc12,-1.19
CCN(CC)CCCNC(=O)c1sc2ccccc2c1Cl,-0.79
COc1ccc(C2SCCN2S(=O)(=O)c2cccc(C)c2)cc1OC (centres undefined),0.87
COc1ccc(/C(O)=C2\C(=O)C(=O)N(CCN3CCNCC3)C2c2ccc(OC)cc2)cc1 (centres undefined),0.81
COCCn1c2c(c(=O)[nH]c1=O)C(c1cccc3ccccc13)C1=C(N2)c2ccccc2C1=O (centres undefined),0.43
Cc1ccc(NC(=O)CSc2nnnn2-c2ccccc2)cc1C#N,1.53
O=C(Cn1nnc(N2CCCCC2)n1)NNC(=S)NC(=O)C1CC1,10.2
C=CCN1/C(=C/c2cc[n+](C)cc2)Sc2ccccc21,0.24
CC(=O)NNC(=O)c1sc2nc(-c3ccc(Cl)cc3)nn2c1C,2.42
COc1cccc(C2Nc3c(C)cc(C)cc3-c3cc(C)nn32)c1O (centres undefined),0.17
CCSc1nnc2c(n1)OC(C)=Nc1ccc(Br)cc1-2,3.35*
CC(=O)Oc1ccccc1/C(=C/C=C(c1ccccc1)c1ccccc1)N1CCOCC1,4.31*
COc1ccc(-c2cc(C(=O)O)c3ccccc3n2)c(OC)c1,4.54*
O=C(Cn1c(-c2cncs2)nc2ccccc21)Nc1ccccc1Cl,0.04
CCOc1cc(C)c(S(=O)(=O)Nc2cccnc2)cc1C,1.31
N#C/C(=C\c1c(Cl)cccc1Cl)S(=O)(=O)c1cccs1,-0.95
Cc1ccc(C2Nc3ccccc3NC3=C2C(=O)CC(c2cccs2)C3)cc1 (centres undefined),3.24*
CCOC(=O)c1[nH]c(Cc2[nH]c(C(=O)OCC)c(C)c2C)c(C)c1C,-0.8
SMILES,Dicer processing
CCO/C=C1\C(=O)N(c2ccc(C)cc2)C(=O)c2cc(OC)ccc21,0.4
CC(=O)c1c(O)c2ccccc2n(C)c1=O,-0.09
CN(CCO)CC(O)Cn1c2ccc(Cl)cc2c2cc(Cl)ccc21 (centres undefined),0.61
O=C(/C(=C\c1ccccc1)n1ccnc1)c1ccccc1OCc1ccccc1,-2.51
O=[N+]([O-])c1ccc(NS(=O)(=O)c2ccc(-c3ccc(S(=O)(=O)Nc4ccc([N+](=O)[O-])cc4)s3)s2)cc1,5.26*
Cc1sc(N)c(C(=O)c2ccc(Cl)cc2)c1C,-3.44
CCOC(=O)c1cc(-c2ccccc2)sc1NC(=O)CSc1nc2ccccc2[nH]1,-1.84
CC(C)C(=O)N(c1ccc2oc(=O)sc2c1)S(=O)(=O)c1ccc(Br)cc1,0.6
CC1CCc2c(sc(NC(=O)Nc3ccc(Cl)cc3)c2C(N)=O)C1 (centres undefined),1.65
Cc1ccc2c(c1)-c1cc(C)nn1C(c1ccccc1O)N2 (centres undefined),-0.25
CC(=O)c1ccc(NC(=O)CN2CCN(CC(=O)Nc3ccc(C(C)=O)cc3)CC2)cc1,1.63
Cc1ccc(C(C)C)c(OCCN2C(=O)C(=O)c3cc(C)ccc32)c1,-0.65
COC(OC)C(C)NC(=O)NC(=O)c1c(F)cccc1F (centres undefined),-0.55
S=c1[nH]nc(Cc2ccccc2)n1C1CCCCC1,0.77
COCn1c(COc2ccc3ccccc3c2)nc2ccccc21,1.35
FC(F)(F)c1cccnc1SCc1ccc(Cl)cc1,-1.58
CC1CCCC(C)N1C(=O)Cn1cc(C(=O)C2CCCCC2)c2ccccc21 (centres undefined),-4.06
c1ccc(-c2nn3c(-c4ccccc4)nnc3c3ccccc23)cc1,4.55*
O=c1oc2c(-c3ccccc3)n[nH]c(=O)c2c2c1CCC2,0.13
CCOC(=O)c1cnc2c(-c3ccccc3)c(C(F)(F)F)sc2c1N1CCOCC1,-0.79
O=C(Cn1c(=O)sc2ccccc21)N1CCN(c2ccccc2)CC1,1.39
Oc1ccccc1/C=N/C(/N=C/c1ccccc1O)c1ccccc1O,0.33
COc1ccc(C2CC(=O)C3=C(C2)Nc2ccccc2NC3c2ccccc2OC(C)C)cc1 (centres undefined),2.21
O=[N+]([O-])C1=Cc2cc(Cl)ccc2OC1c1ccccc1Cl (centres undefined),3.97*
CCCCC(=O)N(c1ccc2oc(=O)sc2c1)S(=O)(=O)c1ccc(OCC)cc1,0.55
SMILES,Dicer processing
CC(C)CC1CC(C)(c2csc(Nc3ccccc3)n2)OC1=O (centres undefined),-0.72
CC(C)c1ccc(NC(=O)CSc2ncc3c(n2)CC(C)(C)CC3=O)cc1,-1.69
NC(=O)c1c(NC(=O)c2ccccc2C(=O)O)sc2c1CCCC2,0.5
O=C(NCc1cccs1)c1cnn2c1NC(c1ccc(Br)cc1)CC2C(F)(F)F (centres undefined),5.72*
N#Cc1c(C(F)(F)F)cc(-c2cccs2)nc1OCC(=O)c1ccc(Cl)cc1,-0.36
NC(=O)NC(=O)Nc1ccccc1Cl,6.03*
Fc1cccc(NC(=S)NNc2ccccc2)c1,5.92*
CO[C@@]1(NC(=O)[C@H](C(=O)O)c2ccc(O)cc2)C(=O)N2C(C(=O)O)=C(CSc3nnnn3C)CO[C@@H]21,0.28
CSc1sc(C(=O)Nc2ccc(Cl)cc2)c2c1C=CCC2,-1.88
COc1ccc(NC2=NC(C)(CO)CS2)cc1 (centres undefined),0.62
Cc1ccc(/C(O)=C2/C(=O)C(=O)N(CCCN3CCOCC3)C23C(=O)N(C)c2ccccc23)cc1F (centres undefined),-3.86
O=c1c(=O)n2c(nn1Cc1ccccc1Cl)sc1ccccc12,-1.29
O=C(N/N=C/c1c(F)cccc1Cl)c1cccn1-c1ccc(F)cc1,0.34
C=C(C1CC1)N(Cc1ccccc1)C(=O)c1cccc(F)c1,0.38
COc1oc(-c2ccc(F)cc2)nc1C(F)(F)F,4.68*
O=C(CSc1nc2ccccc2c(=O)n1-c1ccc(Cl)c(Cl)c1)c1ccc(F)cc1,-0.25
Cc1c(C)c(C)c(S(=O)(=O)Nc2ccc(Cl)cc2Cl)c(C)c1C,-0.12
N=C(N)SCc1cccc(Cl)c1,1.32
COc1cccc(C2Nc3ccc(C)cc3-c3cc(C)nn32)c1O (centres undefined),3.04*
CC(C)(C)c1cc2nc(-c3ccc(Cl)cc3)cc(C(F)(F)F)n2n1,1.46
CC1CN(C(=S)Nc2cccc3ccccc23)CC(C)O1 (centres undefined),-1.49
Cc1csc2sc(-c3ccnc(SCc4ccccc4)n3)c(C)c12,0.18
Cc1cc(C)c(Nc2nc(-c3cc(-c4ccccc4)no3)cs2)c(C)c1,-0.11
O=C(NNS(=O)(=O)c1cc(C(F)(F)F)cc(C(F)(F)F)c1)c1sccc1-n1cccc1,0.59
CC12CCC(=O)C=C1CCC1C2CCC2(C)C(C(=O)CO)=CCC12 (centres undefined),0.35
CC1CC(=O)C2=C(C1)Nc1ncnn1C2c1ccccc1 (centres undefined),4.57*

# Screening results: PubChem BioAssay, Center for Chemical Genomics, University of Michigan
